How the values were obtained:
Test in all cases: PBM binding z-score (relative to random genomic background probes); higher = stronger binding; sequences stand for … in GC…GCGATTGACAGCGTAGAATGAAGG
[1] = tested on: PPARg:RXRa DBDmut IVT, anti-RXR (DBD mutation: RXRa K156A/R161A, NR concentration 270 nM, RXRa partner concentration 90 nM)
Summary of the method: (§1)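 Scanned fluorescence from custom Agilent 4×180K protein-binding microarrays was regression-normalized. Binding z-scores use random background probes as reference. Ligand-free nuclear receptor dimers were incubated on the arrays for 1 h and detected with antibodies against each partner (one per run).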

[2] = tested on: PPARg:RXRa IVT, anti-PPARg (NR concentration 270 nM, RXRa partner concentration 90 nM)
Summary of the method: as §1

[3] = tested on: PPARg DBDmut:RXRa IVT, anti-PPARg (DBD mutation: PPARg1 K132A/R137A, NR concentration 270 nM, RXRa partner concentration 90 nM)
Summary of the method: as §1

[4] = tested on: PPARg DBDmut IVT, anti-PPARg (DBD mutation: PPARg1 K132A/R137A, NR concentration 270 nM)
Summary of the method: as §1

[5] = tested on: PPARg homodimer (NR concentration 180 nM)
Summary of the method: as §1

[6] = tested on: PXR:RXRa (NR concentration 270 nM, RXRa partner concentration 90 nM)
Summary of the method: as §1

[7] = tested on: PXR homodimer (NR concentration 270 nM)
Summary of the method: as §1

[8] = tested on: RARa:RXR (NR concentration 270 nM, RXRa partner concentration 90 nM)
Summary of the method: as §1

[9] = tested on: RARa homodimer (NR concentration 270 nM)
Summary of the method: as §1

ACTAGCAGGCCAAGAGTCACTCAAGATTAGTCCG
PBM binding z-score [1]: 0.813 | PBM binding z-score [2]: 0.847 | PBM binding z-score [3]: -0.175 | PBM binding z-score [4]: -0.385 | PBM binding z-score [5]: 0.631 | PBM binding z-score [6]: -0.105 | PBM binding z-score [7]: -0.185 | PBM binding z-score [8]: 0.354 | PBM binding z-score [9]: -0.112

TCTGCTAGGTCAGTTGGGCAGCTAACGAGCTGCC
PBM binding z-score [1]: 2.07 | PBM binding z-score [2]: 2.7 | PBM binding z-score [3]: -0.163 | PBM binding z-score [4]: -0.28 | PBM binding z-score [5]: 0.0544 | PBM binding z-score [6]: -0.242 | PBM binding z-score [7]: -1.29 | PBM binding z-score [8]: 0.253 | PBM binding z-score [9]: -1.12

CGAACTAGCTCAAGGACAGTGAATCTCCGCACGC
PBM binding z-score [1]: 0.26 | PBM binding z-score [2]: -0.559 | PBM binding z-score [3]: -0.68 | PBM binding z-score [4]: -0.183 | PBM binding z-score [5]: -0.00792 | PBM binding z-score [6]: -0.255 | PBM binding z-score [7]: -0.354 | PBM binding z-score [8]: -0.192 | PBM binding z-score [9]: -0.143

CAAACTAGGTCACAGAGGTCAACGTCCGTGCGTA
PBM binding z-score [1]: 8.84 | PBM binding z-score [2]: 9.29 | PBM binding z-score [3]: 4.63 | PBM binding z-score [4]: 5.15 | PBM binding z-score [5]: 4.43 | PBM binding z-score [6]: 6.82 | PBM binding z-score [7]: 8.28 | PBM binding z-score [8]: 7.23 | PBM binding z-score [9]: 2.74

AGTCAAAGTTCACGACGAGGTAACGTAAAGCACG
PBM binding z-score [1]: 0.0759 | PBM binding z-score [2]: 3.83 | PBM binding z-score [3]: 0.65 | PBM binding z-score [4]: 1.24 | PBM binding z-score [5]: 4 | PBM binding z-score [6]: 5.24 | PBM binding z-score [7]: 2.18 | PBM binding z-score [8]: 5 | PBM binding z-score [9]: 1.23

CCTACTGGGCCAAAAATGTCATTGATGCCGATAA
PBM binding z-score [1]: 2.92 | PBM binding z-score [2]: 2.47 | PBM binding z-score [3]: -0.355 | PBM binding z-score [4]: -0.43 | PBM binding z-score [5]: -0.472 | PBM binding z-score [6]: -0.383 | PBM binding z-score [7]: -0.24 | PBM binding z-score [8]: -0.612 | PBM binding z-score [9]: 0.0407

CGTCCAAGGTCAACGCTAGGTCAGTGAAAGCATT
PBM binding z-score [1]: 3.48 | PBM binding z-score [2]: 4.66 | PBM binding z-score [3]: -0.0404 | PBM binding z-score [4]: 0.201 | PBM binding z-score [5]: 6.46 | PBM binding z-score [6]: 5.11 | PBM binding z-score [7]: 1.66 | PBM binding z-score [8]: 6.35 | PBM binding z-score [9]: 2.52

AATACAGGATCACTAGGCCAGAGTAGGTACGAAT
PBM binding z-score [1]: 0.409 | PBM binding z-score [2]: 1.29 | PBM binding z-score [3]: 1.21 | PBM binding z-score [4]: 0.197 | PBM binding z-score [5]: 0.314 | PBM binding z-score [6]: -0.236 | PBM binding z-score [7]: 0.366 | PBM binding z-score [8]: -0.456 | PBM binding z-score [9]: 0.395

CGTCTAAGGTCAGCAGGTCAGTGAAAGCGACGTG
PBM binding z-score [1]: 3.72 | PBM binding z-score [2]: 3.7 | PBM binding z-score [3]: 0.756 | PBM binding z-score [4]: 0.144 | PBM binding z-score [5]: 5.12 | PBM binding z-score [6]: 4.16 | PBM binding z-score [7]: 0.612 | PBM binding z-score [8]: 5.94 | PBM binding z-score [9]: 2.05

TAGCCTAGGTCCTTCAGGGGCCAGTATAGAAAGC
PBM binding z-score [1]: -1.03 | PBM binding z-score [2]: -0.0823 | PBM binding z-score [3]: -0.672 | PBM binding z-score [4]: 0.051 | PBM binding z-score [5]: -0.932 | PBM binding z-score [6]: -0.686 | PBM binding z-score [7]: -0.979 | PBM binding z-score [8]: -0.334 | PBM binding z-score [9]: -0.852

AGTCAAAGGTCACTAGGTAACGTAAGATTCAGCT
PBM binding z-score [1]: 5.65 | PBM binding z-score [2]: 7.5 | PBM binding z-score [3]: 1.54 | PBM binding z-score [4]: 0.924 | PBM binding z-score [5]: 4.05 | PBM binding z-score [6]: 4.94 | PBM binding z-score [7]: 1.04 | PBM binding z-score [8]: 5.94 | PBM binding z-score [9]: 2.79

CGAACTAAGTCATCCAGGACAGTGAATACATTGA
PBM binding z-score [1]: 1.12 | PBM binding z-score [2]: 0.862 | PBM binding z-score [3]: 0.763 | PBM binding z-score [4]: 1.05 | PBM binding z-score [5]: 0.291 | PBM binding z-score [6]: -0.153 | PBM binding z-score [7]: -0.248 | PBM binding z-score [8]: 0.371 | PBM binding z-score [9]: 0.476

CGTCGGAGGACAGAAGGTCAGAGCTGTCCGCTTT
PBM binding z-score [1]: 0.0146 | PBM binding z-score [2]: 0.25 | PBM binding z-score [3]: -1.84 | PBM binding z-score [4]: -2.14 | PBM binding z-score [5]: 1.33 | PBM binding z-score [6]: 1.48 | PBM binding z-score [7]: -0.228 | PBM binding z-score [8]: 1.84 | PBM binding z-score [9]: 0.257

CCTCGGAGGACACCAGGAGGTCAGAGCTGCCAGA
PBM binding z-score [1]: -0.249 | PBM binding z-score [2]: 0.459 | PBM binding z-score [3]: -1.54 | PBM binding z-score [4]: -1.67 | PBM binding z-score [5]: 1.78 | PBM binding z-score [6]: 2.17 | PBM binding z-score [7]: -0.014 | PBM binding z-score [8]: 2.56 | PBM binding z-score [9]: 0.922

CGTCAAAGTTCAACTAAGTTAACGTAAAGCACGC
PBM binding z-score [1]: 0.764 | PBM binding z-score [2]: 1.89 | PBM binding z-score [3]: 1.94 | PBM binding z-score [4]: 1.78 | PBM binding z-score [5]: 2.97 | PBM binding z-score [6]: 6.14 | PBM binding z-score [7]: 5.97 | PBM binding z-score [8]: 4.09 | PBM binding z-score [9]: 2.57

CGTCCAAGGTCACAGGAGGTCAGTGAAGACAGAT
PBM binding z-score [1]: 4.02 | PBM binding z-score [2]: 5.26 | PBM binding z-score [3]: 0.184 | PBM binding z-score [4]: -0.411 | PBM binding z-score [5]: 4.98 | PBM binding z-score [6]: 6.88 | PBM binding z-score [7]: 3.92 | PBM binding z-score [8]: 6.48 | PBM binding z-score [9]: 2.32

CGTCCAAGGGCAGCAGGTCAGTGAAAGCGACGTG
PBM binding z-score [1]: 0.8 | PBM binding z-score [2]: 0.701 | PBM binding z-score [3]: -0.933 | PBM binding z-score [4]: -1.17 | PBM binding z-score [5]: 0.592 | PBM binding z-score [6]: 0.274 | PBM binding z-score [7]: -0.825 | PBM binding z-score [8]: 0.723 | PBM binding z-score [9]: -0.64

CCTACTGGGCCATTCAGAGGTCATTGATCATATG
PBM binding z-score [1]: 4.59 | PBM binding z-score [2]: 4.4 | PBM binding z-score [3]: 0.046 | PBM binding z-score [4]: 0.818 | PBM binding z-score [5]: 2.59 | PBM binding z-score [6]: 4.8 | PBM binding z-score [7]: 2.3 | PBM binding z-score [8]: 4.59 | PBM binding z-score [9]: 0.867

GCTGCTAGGTCAGGTTGGTCAACTAACGGGTACG
PBM binding z-score [1]: 3.05 | PBM binding z-score [2]: 2.52 | PBM binding z-score [3]: -0.717 | PBM binding z-score [4]: -0.77 | PBM binding z-score [5]: 0.891 | PBM binding z-score [6]: 0.217 | PBM binding z-score [7]: -0.382 | PBM binding z-score [8]: 0.842 | PBM binding z-score [9]: -0.0438

TAGCCTAGGACATGCGGGCCAGTATAGTGTCGGC
PBM binding z-score [1]: -0.985 | PBM binding z-score [2]: -0.448 | PBM binding z-score [3]: -1.11 | PBM binding z-score [4]: -0.53 | PBM binding z-score [5]: -1.04 | PBM binding z-score [6]: -0.867 | PBM binding z-score [7]: -0.905 | PBM binding z-score [8]: -0.797 | PBM binding z-score [9]: -0.552

CAAACTAGGTCACGAAAGGTCAACGTCGAATGAC
PBM binding z-score [1]: 8.6 | PBM binding z-score [2]: 9.17 | PBM binding z-score [3]: 3.99 | PBM binding z-score [4]: 4.43 | PBM binding z-score [5]: 6.55 | PBM binding z-score [6]: 7.35 | PBM binding z-score [7]: 2.65 | PBM binding z-score [8]: 7.97 | PBM binding z-score [9]: 4.53

CGTTCAAGGTCATAGGAGGTCAGTGAAGACAGAT
PBM binding z-score [1]: 3.95 | PBM binding z-score [2]: 5.26 | PBM binding z-score [3]: 1.34 | PBM binding z-score [4]: 2.03 | PBM binding z-score [5]: 5.42 | PBM binding z-score [6]: 6.86 | PBM binding z-score [7]: 5.84 | PBM binding z-score [8]: 6.33 | PBM binding z-score [9]: 3.73

CCTACTGGGCCAAAGGTCCTTGATTCCAATGCTC
PBM binding z-score [1]: 5.03 | PBM binding z-score [2]: 5.07 | PBM binding z-score [3]: -0.487 | PBM binding z-score [4]: -1.06 | PBM binding z-score [5]: 0.826 | PBM binding z-score [6]: -0.225 | PBM binding z-score [7]: -0.792 | PBM binding z-score [8]: 0.089 | PBM binding z-score [9]: -0.831

TAGCCTAGGCCATGGGCCAGTATACCACGCGAAC
PBM binding z-score [1]: -0.977 | PBM binding z-score [2]: -0.175 | PBM binding z-score [3]: -0.116 | PBM binding z-score [4]: -1.11 | PBM binding z-score [5]: -1.27 | PBM binding z-score [6]: -0.806 | PBM binding z-score [7]: -1.11 | PBM binding z-score [8]: -0.86 | PBM binding z-score [9]: -1.48

CGTCAAAGTTCTAGGTAACGTAACAGAAAGCAGC
PBM binding z-score [1]: 1.41 | PBM binding z-score [2]: 1.83 | PBM binding z-score [3]: 0.454 | PBM binding z-score [4]: 0.457 | PBM binding z-score [5]: 0.283 | PBM binding z-score [6]: -0.00995 | PBM binding z-score [7]: -0.093 | PBM binding z-score [8]: 0.103 | PBM binding z-score [9]: 0.866

TTATCAAGGTGAAAGGTCGTTGATGCACGCCTTG
PBM binding z-score [1]: 4.86 | PBM binding z-score [2]: 6.15 | PBM binding z-score [3]: 1.25 | PBM binding z-score [4]: 1.43 | PBM binding z-score [5]: 2.37 | PBM binding z-score [6]: 3.99 | PBM binding z-score [7]: 0.766 | PBM binding z-score [8]: 5.9 | PBM binding z-score [9]: 0.465
